Results from PubChem BioAssay (NCI).
The panel holds about 83,000 compounds, 20% with a hit somewhere; the sample as a whole holds those more often.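 Negative percent growth values reflect cell death: -40 means 40% of the cells present at the start died, and -100 means all died.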 Calls of active or inactive are those of the source. Rule for the calls: active = growth percent below 10; inactive = the rest.

What was measured:
Experiment in all cases: NCI-60 one-dose screen, 48 h (100 = growth as untreated, 0 = no growth, -100 = all killed)
Conditions in all cases: 10 µM unless noted
NCI-H23 lung = test system: NCI-H23 lung
NCI-H226 lung = test system: NCI-H226 lung
NCI-H322M lung = test system: NCI-H322M lung
HOP-62 NSCLC = test system: HOP-62 NSCLC
NCI-H460 lung = test system: NCI-H460 lung
HOP-92 NSCLC = test system: HOP-92 NSCLC
NCI-H522 lung = test system: NCI-H522 lung
A549/ATCC NSCLC = test system: A549/ATCC NSCLC
786-0 renal = test system: 786-0 renal
COLO 205 colon = test system: COLO 205 colon
DU-145 prostate = test system: DU-145 prostate
K-562 leukemia = test system: K-562 leukemia
MALME-3M melanoma = test system: MALME-3M melanoma
MDA-MB-231 breast = test system: MDA-MB-231 breast
RXF 393 renal = test system: RXF 393 renal
SF-268 CNS = test system: SF-268 CNS
SF-295 CNS = test system: SF-295 CNS
SF-539 CNS = test system: SF-539 CNS
UACC-257 melanoma = test system: UACC-257 melanoma
M14 melanoma = test system: M14 melanoma

Row | SMILES | growth (NCI-H23 lung) | growth (NCI-H226 lung) | growth (NCI-H322M lung) | growth (HOP-62 NSCLC) | growth (NCI-H460 lung) | growth (HOP-92 NSCLC) | growth (NCI-H522 lung) | growth (A549/ATCC NSCLC) | growth (786-0 renal) | growth (COLO 205 colon) | growth (DU-145 prostate) | growth (K-562 leukemia) | growth (MALME-3M melanoma) | growth (MDA-MB-231 breast) | growth (RXF 393 renal) | growth (SF-268 CNS) | growth (SF-295 CNS) | growth (SF-539 CNS) | growth (UACC-257 melanoma) | growth (M14 melanoma)
1 | COc1ccc(Nc2cc(Cl)ccc2C(=O)O)cn1 | 102% (inactive) | 103% (inactive) | 128% (inactive) | 111% (inactive) | 113% (inactive) | 101% (inactive) | 100% (inactive) | 103% (inactive) | 111% (inactive) | 103% (inactive) | 110% (inactive) | 100% (inactive) | 157% (inactive) | 109% (inactive) | 126% (inactive) | 103% (inactive) | 138% (inactive) | 105% (inactive) | 40.3% (inactive) | 102% (inactive)
2 | Cc1cc(Nc2ccc3c(c2)OCO3)c2cc3c(cc2n1)OCO3 | 46% (inactive) | 88% (inactive) | 57.5% (inactive) | 17.9% (inactive) | 6.21% (active) | 10.4% (inactive) | -21.1% (active) | 46.3% (inactive) | 18.9% (inactive) | -21.3% (active) | 3.67% (active) | 36.8% (inactive) | 24.4% (inactive) | 32.3% (inactive) | 6.97% (active) | 37.9% (inactive) | -62.6% (active) | -15.5% (active) | 75.7% (inactive) | -16.7% (active)
3 | O=C(O)c1ccccc1Cc1ccc2c(c1)CCCC2 | 100% (inactive) | 92.5% (inactive) | 99.2% (inactive) | 111% (inactive) | 106% (inactive) | 107% (inactive) | 98.3% (inactive) | 94.9% (inactive) | 107% (inactive) | 112% (inactive) | 118% (inactive) | 106% (inactive) | 108% (inactive) | 95% (inactive) | 105% (inactive) | 99.5% (inactive) | 116% (inactive) | 110% (inactive) | 100% (inactive) | 110% (inactive)
4 | COc1nc2ccccc2s1 | 94.7% (inactive) | 97.3% (inactive) | 111% (inactive) | 114% (inactive) | 99.4% (inactive) | 99.2% (inactive) | 96.3% (inactive) | 96.8% (inactive) | 104% (inactive) | 93.1% (inactive) | 110% (inactive) | 102% (inactive) | 111% (inactive) | 115% (inactive) | 118% (inactive) | 101% (inactive) | 113% (inactive) | 90.7% (inactive) | 84.8% (inactive) | 93.5% (inactive)
5 | Cc1cc(CO)c(O)c(CO)c1 | 121% (inactive) | 115% (inactive) | 98.7% (inactive) | 107% (inactive) | 107% (inactive) | 96.4% (inactive) | 84.4% (inactive) | 103% (inactive) | 107% (inactive) | 114% (inactive) | 115% (inactive) | 87.3% (inactive) | 104% (inactive) | 108% (inactive) | 112% (inactive) | 105% (inactive) | 109% (inactive) | 110% (inactive) | 95.8% (inactive) | 97.6% (inactive)
6 | COC(=O)C1(CC(C)=O)NC(=S)NC(=O)C1C#N (stereo not given) | 99.5% (inactive) | 108% (inactive) | 108% (inactive) | 104% (inactive) | 134% (inactive) | 102% (inactive) | 98.6% (inactive) | 106% (inactive) | 105% (inactive) | 117% (inactive) | 125% (inactive) | 104% (inactive) | 103% (inactive) | 104% (inactive) | 107% (inactive) | 117% (inactive) | 96.8% (inactive) | 103% (inactive) | 118% (inactive) | 110% (inactive)
7 | CC(=O)OCC1CCC(COC(C)=O)CC1 (stereo not given) | 95.5% (inactive) | 105% (inactive) | 96.6% (inactive) | 90.8% (inactive) | 110% (inactive) | 125% (inactive) | 67.4% (inactive) | 79.7% (inactive) | 95.3% (inactive) | 120% (inactive) | 102% (inactive) | 104% (inactive) | 104% (inactive) | 119% (inactive) | 106% (inactive) | 95.1% (inactive) | 99% (inactive) | 104% (inactive) | 82.9% (inactive) | 111% (inactive)
8 | C=CCc1cc(OC)c(O)c(OC)c1 | 105% (inactive) | 93.8% (inactive) | 124% (inactive) | 97.4% (inactive) | 108% (inactive) | 105% (inactive) | 92.2% (inactive) | 83.9% (inactive) | 102% (inactive) | 105% (inactive) | 107% (inactive) | 119% (inactive) | 95.1% (inactive) | 104% (inactive) | 119% (inactive) | 97% (inactive) | 97.3% (inactive) | 92.1% (inactive) | 101% (inactive) | 101% (inactive)
9 | O=S(=O)(O)c1cccc2cccnc12 | 100% (inactive) | 107% (inactive) | 122% (inactive) | 101% (inactive) | 112% (inactive) | 102% (inactive) | 97.4% (inactive) | 106% (inactive) | 105% (inactive) | 127% (inactive) | 120% (inactive) | 107% (inactive) | 112% (inactive) | 120% (inactive) | 124% (inactive) | 95.1% (inactive) | 109% (inactive) | 109% (inactive) | 103% (inactive) | 106% (inactive)
10 | CCN(CC)CCN1CNC(=S)NC1 | 99.2% (inactive) | -70.2% (active) | 108% (inactive) | 98.8% (inactive) | 114% (inactive) | 96.5% (inactive) | 94.6% (inactive) | 106% (inactive) | 101% (inactive) | 106% (inactive) | 106% (inactive) | 102% (inactive) | 103% (inactive) | 114% (inactive) | 114% (inactive) | 102% (inactive) | 102% (inactive) | 103% (inactive) | 111% (inactive) | 102% (inactive)
11 | O=C(CCl)Nc1ccccc1SCc1cc(Cl)cc2c1OCOC2 | 82.7% (inactive) | 82.8% (inactive) | 89.7% (inactive) | 100% (inactive) | 105% (inactive) | -6.11% (active) | -74.8% (active) | 96.5% (inactive) | 99.6% (inactive) | 95.7% (inactive) | 101% (inactive) | 32.1% (inactive) | -69.1% (active) | 88.6% (inactive) | 77.1% (inactive) | 93.8% (inactive) | 94% (inactive) | 93.5% (inactive) | 101% (inactive) | 69.8% (inactive)
12 | Cc1ccc(S(=O)(=O)Oc2ccc3sc4c(CO)ccc(NCCN(C)C)c4c(=O)c3c2)cc1 | -79.5% [100 µM] (active) | -42.2% [100 µM] (active) | -98.2% [100 µM] (active) | -68.3% [100 µM] (active) | -83% [100 µM] (active) | -80.1% [100 µM] (active) | -74.4% [100 µM] (active) | -70.9% [100 µM] (active) | -73.4% [100 µM] (active) | -87.6% [100 µM] (active) | -97.6% [100 µM] (active) | -61.4% [100 µM] (active) | -89.5% [100 µM] (active) | -90.7% [100 µM] (active) | -57.5% [100 µM] (active) | -61.3% [100 µM] (active) | -78.7% [100 µM] (active) | -93.1% [100 µM] (active) | -82% [100 µM] (active) | -96.5% [100 µM] (active)
13 | Nc1ccn(C2CC(N)C(CO)O2)c(=O)n1 (stereo not given) | 80.1% (inactive) | 85.1% (inactive) | 96.6% (inactive) | 69.1% (inactive) | 34.5% (inactive) | 95.7% (inactive) | 77.9% (inactive) | 75.6% (inactive) | 94.1% (inactive) | 97.7% (inactive) | 51.2% (inactive) | 83.9% (inactive) | 79.2% (inactive) | 94.4% (inactive) | 128% (inactive) | 102% (inactive) | 82.4% (inactive) | 76.3% (inactive) | 96% (inactive) | 66.2% (inactive)
14 | O=C(O)c1c[nH]c2ccccc2c1=O | 96.5% (inactive) | 105% (inactive) | 94% (inactive) | 94.9% (inactive) | 105% (inactive) | 87% (inactive) | 93.1% (inactive) | 104% (inactive) | 97.8% (inactive) | 95.3% (inactive) | 98.6% (inactive) | 93.1% (inactive) | 91.9% (inactive) | 98.1% (inactive) | 116% (inactive) | 102% (inactive) | 104% (inactive) | 93.9% (inactive) | 112% (inactive) | 101% (inactive)
15 | O=Cc1ccc(O)c(O)c1 | 100% (inactive) | 95.9% (inactive) | 104% (inactive) | 97.1% (inactive) | 98.9% (inactive) | 84.9% (inactive) | 84.3% (inactive) | 89.4% (inactive) | 101% (inactive) | 95.4% (inactive) | 94.9% (inactive) | 103% (inactive) | 108% (inactive) | 99.7% (inactive) | 88.3% (inactive) | 74.1% (inactive) | 103% (inactive) | 81.9% (inactive) | 93.7% (inactive) | 94.5% (inactive)
16 | CCN(CC)CCOC(=O)Nc1c(C(C)C)cccc1C(C)C | 109% (inactive) | 104% (inactive) | 93.5% (inactive) | 104% (inactive) | 128% (inactive) | 117% (inactive) | 92.8% (inactive) | 95.3% (inactive) | 105% (inactive) | 117% (inactive) | 116% (inactive) | 99% (inactive) | 98.2% (inactive) | 104% (inactive) | 107% (inactive) | 106% (inactive) | 102% (inactive) | 96.6% (inactive) | 97.5% (inactive) | 107% (inactive)
